# Laboratory results: PubChem BioAssay (NCI)
# This is part of a sample that, as a whole, favours compounds with a hit. Of some 83,000 tested, about 20% had one in any assay.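 Method: cells in 96-well plates; compound added at one concentration; 48 h incubation; percent growth measured; values under 10 scored active.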 Unmarked numbers belong to inactive results. Active and inactive are the calls of the source.
# Tests used:
# Experiment in all cases: NCI-60 one-dose screen, 48 h (100 = growth as untreated, 0 = no growth, -100 = all killed)
# Conditions in all cases: 10 µM unless noted
# [1] = system: SK-MEL-2 melanoma
# [2] = system: EKVX NSCLC
# [3] = system: SN12C renal
# [4] = system: UO-31 renal
# [5] = system: TK-10 renal
# [6] = system: ACHN renal
# [7] = system: CAKI-1 renal
# [8] = system: A498 renal
# [9] = system: CCRF-CEM leukemia
# [10] = system: MOLT-4 leukemia
# [11] = system: SR leukemia
# [12] = system: RPMI-8226 leukemia
# [13] = system: OVCAR-8 ovarian
# [14] = system: OVCAR-5 ovarian
# [15] = system: OVCAR-4 ovarian
# [16] = system: SK-OV-3 ovarian
# [17] = system: IGROV1 ovarian
# [18] = system: HS 578T breast
# [19] = system: NCI/ADR-RES ovarian
SMILES,growth [1],growth [2],growth [3],growth [4],growth [5],growth [6],growth [7],growth [8],growth [9],growth [10],growth [11],growth [12],growth [13],growth [14],growth [15],growth [16],growth [17],growth [18],growth [19]
COc1ccc(-c2c3c(cn2Cc2cccc(OC)c2)-c2oncc2CCC3)cc1,96.2%,97.6%,96.6%,81%,106%,102%,76.1%,96.8%,96.8%,98.6%,89.2%,93.6%,98.5%,108%,100%,98.3%,94.3%,101%,97%
CNC(=O)Nc1ccc(Nc2cc(-c3ccc(-n4cccn4)cc3)[nH]n2)c(C)c1,122%,109%,101%,85.4%,138%,109%,113%,129%,93.1%,91.1%,89%,93.3%,102%,111%,102%,107%,108%,116%,99.8%
CCCCCCNC(=O)Oc1ccc(/C(=C(/C)c2ccc(Cl)cc2)c2ccc(OCCN3CCCCCC3)cc2)cc1,108%,76.8%,70%,51.8%,95.8%,87.3%,64.9%,74.5%,46.2%,33.3%,2.59% (active),64.3%,78.2%,83%,61%,96%,68.4%,63.8%,79.4%
CCCCOc1ccc(S(=O)(=O)N2CCN(c3nc(C)cc(N4CCOCC4)n3)CC2)cc1,-8.8% (active),39.9%,40.4%,17.4%,33.6%,15.3%,19.8%,37.1%,60.3%,26.1%,42.4%,3.95% (active),45%,50.4%,49%,-11.6% (active),7.73% (active),63.6%,25.4%
O=[N+]([O-])c1ccc(NC(=S)NNC(=S)Nc2ccc(Br)cc2)cc1,105%,83.5%,88.3%,70%,127%,70.8%,75.6%,82.5%,89.1%,74.9%,79.4%,79.4%,98.6%,91.4%,98.2%,100%,71.7%,107%,84.5%
Cc1ccc(Nc2nc(SC(C)C)nc(-c3ccccc3)c2C#N)cc1,112%,81.7%,95.8%,88.4%,82.1%,88.4%,75.8%,62.3%,81.7%,100%,102%,99%,97%,81.8%,87.3%,96.2%,91%,87.8%,92.2%
O=C1[C@@H]2Cc3c([nH]c4ccccc34)[C@H](c3ccc(Br)cc3)N2C(=O)CN1C1CCN(Cc2c(Cl)cccc2Cl)CC1,99.8%,88.4%,92.5%,67.7%,132%,91.2%,67.6%,103%,88.8%,65.9%,91.7%,79.9%,94.6%,99.4%,86.2%,86.7%,84.7%,90.1%,90.9%
O=C1[C@H]2Cc3c([nH]c4ccccc34)[C@H](c3ccc(Br)cc3)N2C(=O)CN1C1CCN(CC2CCCCC2)CC1,109%,83.8%,73.7%,45.3%,121%,80.4%,52.8%,79.3%,49.1%,38.5%,-12.7% (active),43.2%,85.4%,106%,82.7%,87.9%,82.2%,78%,75.2%
CCCNNC(=O)c1ccc(-c2ccc(NC(=O)CCCCCCC(=O)N[C@H](C(=O)N3C[C@H](O)C[C@H]3C(=O)N[C@@H](C)c3ccc(-c4scnc4C)cc3)C(C)(C)C)cc2)cc1,7.01% (active),79.4%,47.8%,83.6%,2.19% (active),78.2%,61.8%,-14.4% (active),23.2%,21.1%,17.9%,2.23% (active),32.7%,27.3%,53.6%,18.5%,25.5%,30.3%,96.7%
O=S(=O)(Oc1ccc(-c2cn3ccoc3n2)cc1)C1CCCCC1,99.4%,100%,103%,97.4%,105%,105%,92.3%,90%,87.2%,93.5%,85.6%,93.3%,100%,102%,107%,102%,108%,102%,97.8%
O=C(/C=C/c1cccc(C(F)(F)F)c1)Nc1cccc(C(F)(F)F)c1,76.8%,50.1%,83.1%,47.7%,53.5%,70.1%,34.1%,54.3%,31.7%,35.8%,68.6%,24.4%,33%,95.4%,47.7%,79.3%,53%,93%,46.4%
CC1=Cc2ccccc2OC12C=Cc1ccccc1O2 (centres undefined),115%,82.2%,102%,69%,180%,88.4%,78.5%,117%,105%,99.9%,103%,104%,103%,102%,105%,102%,69.1%,106%,98.6%
CC(=O)C1=C(C)NC(NNc2ccccc2)=NC1c1ccc([N+](=O)[O-])cc1 (centres undefined),102%,80%,98.8%,73.3%,109%,76%,43.3%,91.9%,89.7%,82.6%,62.4%,92.4%,91.1%,95.9%,84.3%,106%,82.6%,99.6%,91.4%
COc1cc(OC)cc(-c2cc(-c3c[nH]c4ccccc34)nc(-c3c[nH]c4ccccc34)c2C#N)c1,88.4%,91.5%,95.1%,71.3%,124%,97.2%,91%,96.7%,97.2%,98.6%,81.3%,99%,102%,109%,102%,99.9%,93.7%,102%,97.1%
CCNC(=O)Oc1ccc(/C(=C(/C)c2ccc(OC)cc2)c2ccc(OCCN3CCCCCC3)cc2)cc1,83.4%,69.7%,59.4%,0.828% (active),116%,61.3%,14.5%,54.8%,36.8%,17.2%,-20.7% (active),12.1%,68.4%,72.7%,62.7%,79%,65.4%,16.2%,59.4%
CN1CCN(Cc2ccc(NC(=O)c3cncc(C#Cc4cnc5ccc(OCC(F)F)nn45)c3)cc2C(F)(F)F)CC1,-86.5% (active),-69.1% (active),-75.2% (active),-95.8% (active),-84.4% (active),-98.3% (active),-95.9% (active),-91.7% (active),2.09% (active),-21.7% (active),-24.3% (active),-21.7% (active),-74.6% (active),-47.1% (active),-62.6% (active),-24.2% (active),-53.8% (active),-34.1% (active),-28.1% (active)
